A selection: hits, their analogues and other compounds. The true share with any hit is near 4.6%.
D1 potentiator = human D1 dopamine receptor positive modulation; P21728; HEK293 TREx D1 cells, calcium flux, dopamine EC20 potentiation; potentiation, % at 10 µM; 360,000 tested, 0.036% active; in the data active = potentiation above about 30%; also: 0% is about no effect
Target sequence (P21728 whole entry, looked up): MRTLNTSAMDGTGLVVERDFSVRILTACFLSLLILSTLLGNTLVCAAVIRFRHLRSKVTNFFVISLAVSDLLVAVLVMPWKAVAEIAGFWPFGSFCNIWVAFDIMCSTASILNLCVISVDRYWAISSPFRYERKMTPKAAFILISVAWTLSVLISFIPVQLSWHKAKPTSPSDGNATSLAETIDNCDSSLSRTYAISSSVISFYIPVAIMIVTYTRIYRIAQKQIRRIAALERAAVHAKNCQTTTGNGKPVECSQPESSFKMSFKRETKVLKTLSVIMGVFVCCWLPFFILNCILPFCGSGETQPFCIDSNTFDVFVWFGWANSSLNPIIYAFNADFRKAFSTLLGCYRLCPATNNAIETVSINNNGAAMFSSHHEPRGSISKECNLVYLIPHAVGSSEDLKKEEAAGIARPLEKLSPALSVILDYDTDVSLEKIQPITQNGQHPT
D1 ag = human D1 receptor agonism; HEK293 T-REx D1 cells, calcium flux, agonist mode; activation, % at 2 µM; 360,000 tested, 1% active; AID 504660; also: 0% is about no effect
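Inducible HEK293 T-REx D1 cells, force-coupled to calcium signalling, were plated at 4000 cells/well with tetracycline and held overnight at 30 C. After no-wash calcium dye loading, compound-evoked calcium rise over 180 s flagged agonists.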
D1 antag = blocks dopamine activation of the human D1 receptor | HEK293 TREx D1 cells, calcium flux, dopamine EC80; stronger effect = lower value | activity change, negative = inhibition, % at 10 µM | 360,000 tested, 3.2% active | P21728; in the data active = activity change below about -30%; also: % is scaled to controls: 0 for no effect and ±100 for the full control effect
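Compound effects on dopamine-evoked calcium signalling were measured in tetracycline-induced HEK293 Trex D1 cells. Dopamine at EC80 followed a 180 s compound pre-read, and fluorescence was tracked kinetically for 180 s more.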
TRHR agonist-1 = TRH receptor (human) agonism | P34981 | TRHR cells, calcium flux fluo-8, FDSS agonist mode | activation, % at 2 µM | 360,000 tested, 0.18% active | AID 493084; also: 0% is about no effect
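TRHR-expressing cells, plated overnight in medium with 10% serum, were loaded with fluo-8 calcium dye at room temperature. After a 10 s baseline, library compound was pin-added and calcium release was recorded kinetically (ex 480/em 530) as agonist response.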
TRHR enhancer-1 = allosterically enhances the human TRH receptor; 360,000 tested, 0.66% active; P34981; TRHR cells, fluo-8 calcium fluorescence, EC20 TRH enhancement; AID 493056; enhancement, % at 2 µM; in the data active = enhancement above about 30%; also: 0% is about no effect
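TRHR-expressing cells loaded with fluo-8 calcium dye were read kinetically (ex 480/em 530) during compound addition, then stimulated with an EC20 of TRH (10 nM final). Enhancement of the Gq-mediated intracellular calcium response was scored.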
TRHR enhancer-2 = human TRH receptor allosteric enhancement confirmation. shares compounds with TRHR enhancer-1. TRH receptor cell assay, enhancer confirmation qHTS. activity change, negative = inhibition, % at 46.1 µM. 970 tested, under 10 active. AID 493076; active = well fitted curve in the direction sought with a large enough effect; inconclusive = small, poorly fitted or top-dose-only effect, or another doubt; inactive = no such curve, though single readings can be large; an effect the other way counts as inactive or inconclusive;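 also: compound effect scored on response to added TRH at EC20 of 10 nM; 0% is about no effect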
TRHR agonist-2 = confirmation of human TRH receptor agonists; Potency, µM (doses to about 46.1 µM), for the others: at the highest dose activation, usual class: activators; TRHR-expressing cells, agonist activation read-out; 970 tested, 8% active; shares compounds with TRHR enhancer-1; active = well fitted curve in the direction sought with a large enough effect; inconclusive = small, poorly fitted or top-dose-only effect, or another doubt; inactive = no such curve, though single readings can be large; an effect the other way counts as inactive or inconclusive; also: potency is read from the fitted curve at half-maximal effect; 0% is about no effect; nearly all actives have a fitted effect of over 75% in size
An asterisk follows results filed as active; ? = inconclusive; . = not tested or not shown. Rule as the data show it, unless noted: active = activation above about 30%; inactive = the rest.

SMILES	D1 potentiator	D1 ag	D1 antag	TRHR agonist-1	TRHR enhancer-1	TRHR enhancer-2	TRHR agonist-2
Cc1cc(C)c2c(n1)nn1c(NCCCN(C)C)cc(C)nc21	-4	0	1	0	57*	2	0%
COc1ccccc1OCC(=O)OCC(=O)Nc1sccc1C(N)=O	-4	7	-23	34*	-2	-1	?
CCCCNS(=O)(=O)c1ccc(NC(=O)C(Sc2ccccc2)c2ccccc2)cc1 (stereo unspecified)	-4	13	15	27	2	-3	?
Cc1c(NC(=S)NC(=O)c2cccc3ccccc23)cccc1C(=O)O	-2	5	-5	0	65*	-5	-1%
O=C(/C=C/c1cccc(O)c1)c1cccnc1	0	1	10	1	5	.	.
COc1ccccc1NC(=O)N1CCN(c2nnc(C)c3c(C)n(-c4ccccc4)nc23)CC1	-2	4	-2	0	5	.	.
O=C(c1ccc(C(F)(F)F)cc1)C1CCCN(C(=O)CN2CCCC2=O)C1 (stereo unspecified)	-2	0	22	0	56*	-3	4%
COc1cc([N+](=O)[O-])c2nccnc2c1	-5	2	3	0	44*	13	1%
CCCCCC1NC(=O)NC1CCCCCC(=O)O (stereo unspecified)	2	1	-8	0	-9	.	.
C=CCc1ccccc1OCCn1c(C2CC(=O)N(Cc3ccc(F)cc3)C2)nc2ccccc21 (stereo unspecified)	-1	0	-7	0	0	.	.
COc1cc2[nH]c(=O)n(Cc3ccc(C(=O)NCc4ccccc4)cc3)c(=O)c2cc1OC	3	1	47	0	3	.	.
O=S(=O)(c1cccs1)N1CN(Cc2ccccc2)c2nc3ccccc3nc21	-1	2	0	0	56*	-1	4%
S=C(Nc1ccc(Cl)cc1)N1CCN(C2CCCCC2)CC1	-2	7	8	0	53*	4	8%
O=C(NCCOc1ccccc1)C1CCC(=O)N(C2CCCCCC2)C1 (stereo unspecified)	-2	11	-3	0	58*	4	-1%
CCCc1cc(C(=O)N2CCCC(C(=O)c3cccc4ccccc34)C2)n(C)n1 (stereo unspecified)	-4	4	-3	-1	46*	-9	1%
CCC(C)c1ccc(C(C)NC(=S)NCc2ccc(F)cc2)cc1 (stereo unspecified)	-4	21	-14	3	0	.	.
CC(C)(C)c1ccc(O)c(N=Cc2cc(Br)ccc2O)c1	1	11	13	3	2	.	.
CC(=O)c1cccc(NC(=O)Cc2ccc(NC(=O)N3CCCCc4ccccc43)cc2)c1	-4	3	-6	0	-1	.	.
Cc1ccc2nc3c(cc2c1)c(NC(=O)C1CCCO1)nn3CC(C)C (stereo unspecified)	-2	1	.	0	6	.	.
CCc1ccc(Sc2cc(C(=O)NCCCN3CCC(C)CC3)c3ccccc3n2)cc1	0	29	-21	1	8	.	.
COc1ccc(NS(=O)(=O)c2cc(N/C(=N\S(=O)(=O)c3ccccc3)c3ccc(F)cc3)ccc2Cl)cc1	0	8	-38*	1	-1	.	.
Nc1ccc2oc(Cc3ccc(Cl)cc3)nc2c1	-5	-1	-10	0	6	.	.
CN(C)c1ccc(C(CNC(=O)c2ccccc2Cl)N2CCCC2)cc1 (stereo unspecified)	-1	2	5	-1	6	.	.
O=S(=O)(Nc1ncnc2c1oc1ccccc12)c1ccc(Cl)s1	3	-1	9	0	51*	-8	5%
COc1cc(OC)cc(-c2cc3nc(C)c(CCC(=O)Nc4ccc(F)c(Cl)c4)c(C)n3n2)c1	-2	2	-9	0	-2	.	.
SMILES	D1 potentiator	D1 ag	D1 antag	TRHR agonist-1	TRHR enhancer-1	TRHR enhancer-2	TRHR agonist-2
CCOC(=O)c1cc(-c2ccccc2)n(CC(=O)NC(C)(C)C)c1C	-2	-1	5	-2	57*	-11	0%
CC(=O)c1ccc(N2CCN(C(=O)c3cccs3)CC2)c(F)c1	-5	6	19	27	-1	-2	-1%
COc1ccccc1NC(=O)COn1nnc2ccc(S(=O)(=O)N3CCOCC3)cc21	-2	6	4	0	59*	-3	1%
Cc1cn2c(N)c(C=C3C=C(Cl)C(=O)C(Cl)=C3)c(=O)nc2s1	3	51*	6	27	-3	0	9.2µM*
Fc1ccccc1CNCCCSc1nnnn1-c1ccccc1	0	6	-9	0	6	.	.
O=C(Nc1ccc(C(F)(F)F)cc1)N1CCC(N2CCCCC2)CC1	-2	14	8	1	1	.	.
Cc1cc(C)cc(-n2ccn(CC(=O)c3ccc(F)cc3)c(=O)c2=O)c1	-4	2	2	0	-4	.	.
COc1ccc(Cl)cc1NC(=O)CCN1C(=O)c2ccccc2Sc2ncccc21	-2	0	-5	0	-9	.	.
COc1cccc(C2=NC(C)(C)NC(c3ccccc3O)C2)c1 (stereo unspecified)	4	2	-20	1	42*	0	0%
O=c1c(S(=O)(=O)c2ccccc2)cn(Cc2ccc(F)cc2)c2cc(N3CCCC3)c(F)cc12	-4	-2	9	0	77*	-8	-1%
CCN(CC)N=Nc1ccc(S(N)(=O)=O)cc1	-7	9	-5	0	58*	3	3%
N#CC1=C(N)OC2=C(CCC/C2=C/c2ccoc2)C1c1ccoc1 (stereo unspecified)	1	10	3	2	18	.	.
Cn1c(C(=O)NCCc2ccccc2)cc2sc(Cl)cc21	-5	2	-22	0	5	.	.
N#Cc1nc(Nc2cccc([N+](=O)[O-])c2)nc(NC2CCCC2)n1	-5	8	-18	0	-2	.	.
CCOc1ccccc1NC(=O)NC1CC2CCCC(C1)N2Cc1nnnn1CCc1ccccc1 (stereo unspecified)	7	3	10	61*	-1	-7	2%
COc1ccc2nc(N=Nc3ccc(N(C)C)cc3)sc2c1	-2	8	-10	-1	86*	3	-1%
COC(C(=O)Nc1ccc(NC(=O)C(OC)c2ccccc2)cc1)c1ccccc1 (stereo unspecified)	-1	5	-25	3	-3	.	.
Cn1ccc2c(OCC(=O)Nc3ccc(OC(F)(F)F)cc3)cccc2c1=O	-3	-2	.	0	1	.	.
Cn1c(=O)c2c(nc(NCCCO)n2CCc2ccccc2)n(C)c1=O	2	1	2	0	6	.	.
CN(CCCC[C@H](CNCc1ccc(-c2ccccc2)cc1)N1C[C@H](c2ccccc2)N(CCc2ccc(Cl)c(Cl)c2)C(=O)C1=O)Cc1ccc(-c2ccccc2)cc1	2	3	10	0	2	.	.
